From article PMC4336329 (PLoS ONE, 2015)
Hit rate of the full screen: of about 310,000 compounds, about 14,000 (4.5%) showed an effect of 50% or more. Effects have a minus sign here. This is one part of a sample in which strong results are shown more often than they occur.

target: human ether-à-go-go-related gene (hERG) potassium channel (human, UniProt Q12809); assay: primary screen, population patch clamp on CHO cells stably expressing hERG; higher = less effect of the substance
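Note: peak tail current of the secondary pulse compared with the same well before compound.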

Chain of human ether-à-go-go-related gene (hERG) potassium channel (Q12809 whole entry, looked up): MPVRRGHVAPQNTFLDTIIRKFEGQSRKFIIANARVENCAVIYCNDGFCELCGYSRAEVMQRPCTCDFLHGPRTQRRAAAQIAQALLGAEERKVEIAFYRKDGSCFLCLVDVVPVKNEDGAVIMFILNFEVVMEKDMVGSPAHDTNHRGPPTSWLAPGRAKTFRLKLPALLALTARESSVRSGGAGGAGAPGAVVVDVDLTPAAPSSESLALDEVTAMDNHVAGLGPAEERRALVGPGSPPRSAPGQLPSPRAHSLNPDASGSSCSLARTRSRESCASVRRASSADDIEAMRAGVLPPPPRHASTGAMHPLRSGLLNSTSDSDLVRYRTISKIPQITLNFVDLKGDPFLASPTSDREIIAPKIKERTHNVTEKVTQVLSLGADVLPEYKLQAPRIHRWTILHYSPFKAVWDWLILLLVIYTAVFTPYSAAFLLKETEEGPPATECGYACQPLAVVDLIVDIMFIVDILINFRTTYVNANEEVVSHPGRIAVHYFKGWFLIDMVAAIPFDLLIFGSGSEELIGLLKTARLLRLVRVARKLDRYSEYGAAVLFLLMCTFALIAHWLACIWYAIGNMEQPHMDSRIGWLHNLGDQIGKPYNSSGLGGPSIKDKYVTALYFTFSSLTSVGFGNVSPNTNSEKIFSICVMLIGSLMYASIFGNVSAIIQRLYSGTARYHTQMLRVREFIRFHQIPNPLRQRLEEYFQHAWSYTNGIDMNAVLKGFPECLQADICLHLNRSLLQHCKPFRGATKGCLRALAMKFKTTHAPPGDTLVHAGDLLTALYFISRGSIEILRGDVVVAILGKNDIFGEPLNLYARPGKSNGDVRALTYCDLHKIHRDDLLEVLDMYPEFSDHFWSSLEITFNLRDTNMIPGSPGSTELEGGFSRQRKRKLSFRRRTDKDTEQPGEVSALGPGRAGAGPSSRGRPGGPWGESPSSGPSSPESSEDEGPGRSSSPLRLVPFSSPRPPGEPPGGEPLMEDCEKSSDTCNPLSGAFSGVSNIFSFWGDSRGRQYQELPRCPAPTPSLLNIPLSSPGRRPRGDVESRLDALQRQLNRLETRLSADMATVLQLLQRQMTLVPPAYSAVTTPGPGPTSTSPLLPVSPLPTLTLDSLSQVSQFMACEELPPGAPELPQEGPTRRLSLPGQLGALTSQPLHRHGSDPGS

SMILES	hERG current change (%, negative = inhibition) at 10uM [%]
Oc1ccccc1/C=N/Nc1nccnc1Cl	-0.0796
COc1ccc(NC(=O)c2cc([N+](=O)[O-])ccc2NC(=O)CNCc2ccccn2)c(OC)c1	7.29
CN(C)c1ccc(/C=N/NC(=O)c2sccc2-n2cccc2)cc1	12.2
CCOc1cccc(CN2CCCC(C(=O)c3cc(Cl)ccc3OC)C2)c1O (stereo not shown)	-64.3
O=[N+]([O-])c1ccc(NCCCNS(=O)(=O)c2ccccc2)c(Cl)c1	-14.3
CC1CC(C)CN(CCCNC(=O)C2CCN(c3nnc(-n4cccc4)s3)CC2)C1 (stereo not shown)	-28.3
O=C(COc1ccccc1Cl)N1CCN(c2ccc(F)cc2)CC1	-6.04
CCOC(=O)C1(CCOc2ccccc2)CCN(Cc2ccc(OCC)c(CO)c2)CC1	-79.5
CC(C)(C)c1ccc(C(=O)N2CCN(CCNC(=O)C(=O)Nc3ccc(F)cc3)CC2)cc1	-52.5
COc1ccccc1N/C(=N/S(=O)(=O)c1ccc(C)cc1)c1ccccc1	-31
CC(=O)Nc1ccc(C(=O)CS(=O)(=O)c2ccc(C)cc2)cc1	-11.5
O=c1c2ccccc2[nH]c(=S)n1CCCN1CCOCC1	8.73
CCOC(=O)c1c(Nc2ccccc2N)cc(C)nc1C	-13.9
O=C(NC1CCN(Cc2ccccc2)CC1)c1ccccc1F	-23.7
COc1cc(OC)c(-c2sc(Nc3ccccc3)n[n+]2-c2ccc(F)cc2)cc1OC.[Cl-]	-0.831
Cc1ccccc1CSc1nnnn1-c1ccc(C(N)=O)cc1	14.7
CCOC(=O)N1CCC(NC(=O)c2cccn3c(=O)c4cc(Br)ccc4nc23)CC1	3.69
O=C(CNS(=O)(=O)c1ccc(F)cc1)N1CCCC1	12
CCOC(=O)Nc1ccc2c(c1)N(C(=O)CCN(C)C)c1ccccc1CC2	-40.7
CCOc1cc(-c2noc(CCC(=O)Nc3cccnc3)n2)ccc1OC	10.4
CCOC(=O)CC(=O)c1cc(OC)c(OC)c(OC)c1	-3.44
COc1cccc(CCN2C(=O)C(=O)N([C@@H](CNCc3ccccc3)Cc3ccccc3F)C[C@@H]2C(C)(C)C)c1	-48.5
Cc1ccc(C(=O)NCCNC(=O)CN2CCCC2)cc1	5.16
CCC1CCCCN1CCCNC(=O)Cn1ncc2c([nH]c3ccc(C)cc32)c1=O (stereo not shown)	-6.66
O=C(NCc1cccc(Cl)c1)C1CCC(=O)N(CCN2CCOCC2)C1 (stereo not shown)	20.5
O=C(Nc1ccnn1C1CCN(Cc2c(F)cccc2Cl)CC1)C1CCCC1	-32.1
Cc1ccc(C(=O)NCCCN2CCOCC2)c(Cl)c1	13
Cc1noc(C(=O)Nc2ccc(F)c(Cl)c2)c1Cl	8.86

SMILES	hERG current change (%, negative = inhibition) at 10uM [%]
Cc1ccc2c(c1)c1nc3ccccc3nc1n2CCN1CCOCC1	-62.8
C/C(=N\NC(=O)c1nn(C)c(C)c1Br)c1cccc(NC(=O)c2ccoc2C)c1	-23.2
Cc1nc(NCc2ccc3c(c2)OCO3)c2nnn(Cc3ccccc3)c2n1	-13.9
O=C(NCCCn1ccnc1)/C(=C\c1cccs1)NC(=O)c1ccccc1	-69
CC1CCOC2(O1)C(=O)Nc1ccccc12 (stereo not shown)	16.1
O=C(NCc1ccc(F)cc1)C(c1ccccc1)c1ccccc1	4.43
Cc1ccc(NC(=O)COC(=O)CCC(=O)c2ccc(Cl)cc2)cc1S(=O)(=O)N(C)C	-1.5
Cc1ccc(-n2nc3c(=O)n(CC(=O)NCc4ccc(C)o4)nc(C)c3c2C)cc1	13.1
CC(CN1CCOCC1)OC(=O)/C=C/c1ccccc1.Cl (stereo not shown)	10.1
CC1(C)CC(=O)C(CC2=C(N)CC(C)(C)CC2=O)=C(N)C1	4.6
O=C(CCc1ccc(Oc2cc([N+](=O)[O-])cc([N+](=O)[O-])c2)cc1)N1CCCCCC1	-30.2
CN(C(=O)COC(=O)C1CCN(S(=O)(=O)c2cccs2)CC1)c1ccccc1	-14.1
CCCNC(=O)c1oc2ccc3c(c2c1C)C=CC(C)(C)O3	0.704
Cl.c1ccc(CCN=C2CCCc3c2[nH]c2ccccc32)cc1	-73.2
COc1cc(C(=O)NCC(=O)N/N=C(/C)c2cccs2)cc(OC)c1OC	-0.388
Cc1ccccc1C(=O)NC(=S)Nc1ccc(S(=O)(=O)N2CCN(C)CC2)cc1	7.75
COc1ccc(CCNC(=O)c2cc3sccc3n2C)cc1OC	-6.67
CCCS(=O)(=O)N1CCC(C(=O)N2CCC(Cc3ccccc3)CC2)CC1	-63
Cn1c(=O)c(=O)n(C)c2cc(N3CCCCC3)c(NS(=O)(=O)c3ccc([N+](=O)[O-])cc3)cc21	-50.6
OCC1CCCN(Cc2ccc(-c3ccccc3)cc2)C1 (stereo not shown)	-28.4
CCN(CC)CCn1c(NS(=O)(=O)c2ccc(Cl)cc2)nc2ccccc21.Cl	-69.8
COc1ccc(-n2c(C)cc(/C=C3/SC(=S)N(C)C3=O)c2C)cc1	20.7
O=C(C1CCN(Cc2ccccc2O)CC1)N1CCN(Cc2ccc3c(c2)OCO3)CC1	-23
Clc1ccc(OCCCCCN2CCCC2)c(Br)c1	-62.3
CC(=O)Nc1nc2ccc(S(=O)(=O)N3CCCCC3)cc2s1	11.4
COc1cc(C2CC(=O)Oc3c2c(=O)n(C)c2ccccc32)ccc1O (stereo not shown)	14.7
CCc1cccc(CC)c1NC(=S)NCc1nc2ccccc2[nH]1	3.09
